Results on 40 molecules are retold here after PubChem BioAssay (NCATS).

Several values for one entry are separate records, joined by “and”; a condition that tells them apart may be missing. Equal entries are not always repeated. Values without a mark were called inactive. A call without a number means that no potency is given here. Activity calls are given as the source filed them. Calls follow the shape of the dose curve; as a rule, active = well fitted activation curve with a large enough effect; inconclusive = small, poorly fitted or top-dose-only effect; inactive = no such curve, though single readings can be large or run the other way.

Sequence of Cytochrome P450 3A4 (Homo sapiens) (P08684 whole entry, looked up): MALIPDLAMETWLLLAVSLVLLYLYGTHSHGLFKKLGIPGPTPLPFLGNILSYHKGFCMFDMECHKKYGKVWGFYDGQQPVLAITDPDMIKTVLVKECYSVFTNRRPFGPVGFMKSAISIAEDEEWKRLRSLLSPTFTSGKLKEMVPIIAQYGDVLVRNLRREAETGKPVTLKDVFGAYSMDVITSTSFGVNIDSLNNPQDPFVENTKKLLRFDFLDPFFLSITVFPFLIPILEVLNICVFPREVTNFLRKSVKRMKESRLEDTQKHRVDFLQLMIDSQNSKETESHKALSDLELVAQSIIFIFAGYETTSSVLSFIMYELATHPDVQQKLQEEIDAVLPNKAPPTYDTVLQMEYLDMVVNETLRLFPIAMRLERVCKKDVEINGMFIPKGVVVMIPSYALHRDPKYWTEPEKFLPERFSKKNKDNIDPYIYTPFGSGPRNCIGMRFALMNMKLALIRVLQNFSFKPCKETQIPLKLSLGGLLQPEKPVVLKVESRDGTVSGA

The assay has as its target Cytochrome P450 3A4 (Homo sapiens) (UniProt P08684). As to the kind of experiment: qHTS Assay for Activators of Cytochrome P450 3A4 (AID 885). Also: nearly all actives have a fitted effect of over 65% in size. Conditions: recombinant CYP3A4, Luciferin-PPXE luminescence, 60 min; series mostly up to 57.1 µM. An outline of the steps: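 Human CYP3A4 dealkylates Luciferin-PPXE to luciferin, which luciferase detection converts to light. Substrate was at its KM (25uM), buffer 200mM KPO4, reaction 60 min at RT.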
Background: Quantitative high-throughput screening tests each substance at several concentrations.
As for `CO[C@H]1COC(=O)C/C=C\[C@@H](C)[C@H](OC)COC(=O)CCC[C@@H]1C`, the activity change, positive = activation is -58.3% [at 11.4 µM]. For `C#CCCCO/N=C1/[C@H]2O[C@@H]2[C@@H](O)[C@H]2[C@H]1CCn1c(=O)n([C@@H](CC)c3ccccc3)c(=O)n12`, the activity change, positive = activation was -55.5% [at 11.4 µM]. For the molecule `COC(=O)[C@@H]1C[C@@]2(O)[C@H](O)[C@H](O)[C@H](O)C[C@H]2N1Cc1ccc(N2CCN(C)CC2)cc1`, the Potency result was “inactive”. For `CC(C)CO/N=C1/C[C@@H](O)[C@@H](O)[C@@H]2[C@@H]3C(=O)N(Cc4ccccc4)C(=O)[C@H]3CC[C@H]12`, the activity change, positive = activation was -30.2% [at 11.4 µM].

Turning to `CO[C@H]1COC(=O)[C@H]2CCCN2C(=O)C/C=C\[C@@H](C)[C@H](OC)COC(=O)C/C=C\[C@@H]1C`, the activity change, positive = activation was -32.7% [at 11.4 µM]. Turning to `CCc1cc2c(nc1CC)CCN(CC/C(C)=N/OC[C@H]1O[C@H](c3ccccc3)C=C[C@@H]1Oc1ccc(OC)cc1)C2`, the activity change, positive = activation was -51.8% [at 11.4 µM].

Take `FC(F)(F)c1ccc(C2[C@H]3CN(Cc4ccc(-c5ccccc5)cc4)[C@H](c4ccccc4)C34CC2(c2ccccc2)C4)cc1` (stereo not given in full): the Potency result is “inactive”.

Turning to `N#Cc1ccc(C23CC4(C2)[C@H](CN(P(=O)(c2ccccc2)c2ccccc2)[C@@H]4c2ccccc2)C3c2ccc(Cl)nc2)cc1` (stereo not given in full), the Potency result is “inactive”. Consider `C#CCCCO/N=C1/C[C@@H](O)[C@@H](O)[C@@H]2[C@@H]3C(=O)N(CCC(=O)OCC)C(=O)[C@H]3CC[C@H]12`, for which the activity change, positive = activation is -51% [at 11.4 µM]. For the molecule `Clc1ccc(C2[C@H]3CN(Cc4ccc(-c5ccccc5)cc4)[C@H](c4ccccc4)C34CC2(c2ccccc2)C4)cn1` (stereo not given in full), the Potency result is “inactive”. The same measure, in the same setting: under `CCC1=C2CC[C@H]3C(=O)NC(=O)[C@H]3[C@H]2[C@@]2(C)C(=O)N(CC3CC3)C(=O)N2C1=O` stands “inactive”. Same read-out and setting: under `N#Cc1ccc(C23CC4(C2)[C@H](CN(CC2CCCCC2)[C@@H]4c2ccccc2)C3c2ccc(C(F)(F)F)cc2)cc1` (stereo not given in full) stands “inactive”. Consider `COC(=O)c1cccc(C23CC4(C2)[C@H](CN(Cc2ccc(-c5ccccc5)cc2)[C@@H]4c2ccccc2)C3c2ccc(C(F)(F)F)cc2)c1` (stereo not given in full), for which the Potency result is “inactive”. Still for that read-out and setting: under `COC(=O)c1cccc(C23CC4(C2)[C@H](CN(C)[C@@H]4c2ccccc2)C3c2ccc(Cl)nc2)c1` (stereo not given in full) stands “inactive”; under `COC(=O)CN=C1OC(=O)N2C(=O)C3=C4C(C[C@H]5C(=O)N(c6ccccc6)C(=O)[C@H]5[C@H]4[C@@]12Cc1ccccc1)[C@H]1C(=O)N(c2ccccc2)C(=O)[C@H]1[C@H]3C` (stereo not given in full), “inactive”. Consider `CC(=O)OC[C@@H]1O[C@H](CCO/N=C(\C)CCN2CCCc3nc(C)c(C)cc32)C=C[C@@H]1OC(C)=O`, for which the activity change, positive = activation was -42.6% [at 11.4 µM]. With `O=C1[C@H]2[C@H]3[C@H](O)[C@H](O)C/C(=N/OC[C@@H](O)COCc4ccco4)[C@@H]3CC[C@@H]2C(=O)N1C1CCCCC1`, the activity change, positive = activation is -51.1% [at 11.4 µM]. The same measure, in the same setting: under `CCc1cc2c(nc1CC)CCN(CC/C(C)=N/OC[C@@H](C)[C@H](OCc1ccccc1)C(C)C)C2` stands -34.8% [at 11.4 µM]; under `O=C1[C@H]2[C@H]3[C@H](O)[C@H](O)C/C(=N/OC[C@@H](O)COCc4ccco4)[C@H]3CC[C@@H]2C(=O)N1Cc1ccccc1`, -57.9% [at 11.4 µM].

For the molecule `CCC1=C2CC[C@H]3C(=O)N(C)C(=O)[C@H]3[C@H]2[C@@]2(C)C(=O)N(CC(=O)OC)C(=O)N2C1=O`, the Potency entry is “inactive”. In the case of `CO[C@H]1COC(=O)C/C=C\[C@@H](C)COC(=O)[C@@H](CCSC)NC(=O)C/C=C\[C@@H]1C`, the activity change, positive = activation was -36.9% [at 11.4 µM] and -35.4% [at 11.4 µM]. Consider `COC(=O)[C@@H]1C[C@H]2CC[C@H](O)C[C@H]2N1Cc1ccc(C)s1`, for which the Potency result is “inactive”.

Regarding `C#CCCCO/N=C1/C[C@@H](O)[C@@H](O)[C@@H]2[C@@H]3C(=O)N(C[C@@H]4CCCO4)C(=O)[C@H]3CC[C@@H]12`, the activity change, positive = activation is -39.4% [at 11.4 µM]. Turning to `COC(=O)[C@@H]1C[C@@H]2CC[C@@H](O)C[C@@H]2N1Cc1ccc(N2CCOCC2)cc1`, the Potency entry is “inactive”. Still for that read-out and setting: the entry for `Cc1ccc2oc(=O)c3c4cc(O)c(O)c(C)c4oc3c2c1` is “inactive”; for `CN1C[C@@H]2C(c3ccccc3)C3(c4ccccc4)CC2(C3)[C@H]1c1ccccc1` (stereo not given in full) it is “inactive”. The same measure, in the same setting: the entry for `COC(=O)N1[C@H](C)C=C[C@]1(Cc1ccccc1)C(=O)NCc1ccc(N(C)C)cc1` is “inactive”.

With `CC(=O)OC[C@@H]1O[C@@H](O/N=C2/C[C@@H](O)[C@@H](O)[C@@H]3[C@@H]4C(=O)N(Cc5ccc6c(c5)OCO6)C(=O)[C@H]4CC[C@@H]23)[C@H](OC(C)=O)[C@H](OC(C)=O)[C@@H]1OC(C)=O`, the activity change, positive = activation was -36.6% [at 11.4 µM].

In the case of `O=C1CCCC=C1[C@@H](O)COCc1ccccc1`, the activity change, positive = activation is -31.3% [at 11.4 µM]. For `COC(=O)c1ccc(C23CC4(C2)[C@H](CN(CC2CCCCC2)[C@@H]4c2ccccc2)C3c2ccc(C(F)(F)F)cc2)cc1` (stereo not given in full), the Potency result was “inactive”.

Regarding `CC(C)=CCC/C(C)=C/CO/N=C1/C[C@@H](O)[C@@H](O)[C@@H]2[C@H]3C(=O)N(c4ccc(F)cc4F)C(=O)[C@@H]3CC[C@H]12`, the activity change, positive = activation is -35.2% [at 11.4 µM]. Turning to `COC(=O)c1cccc(C23CC4(C2)[C@H](CN(Cc2ccc(-c5ccccc5)cc2)[C@@H]4c2ccccc2)C3c2ccccc2)c1` (stereo not given in full), the Potency result is “inactive”. On to `CC(C)=CCC/C(C)=C/CO/N=C1/C[C@@H](O)[C@@H](O)[C@@H]2[C@@H]3C(=O)N(Cc4ccccc4)C(=O)[C@H]3CC[C@H]12`, for which the activity change, positive = activation is -49.8% [at 11.4 µM].

In the case of `Cc1nc(NC2CCCCC2)c2nc(-c3ccccc3)n(CCCN3CCOCC3)c2n1`, the Potency result was “inactive”. As to `Clc1ccc(C2[C@H]3CN(Cc4ccc(-c5ccccc5)cc4)[C@H](c4ccccc4)C34CC2(c2cccnc2)C4)cn1` (stereo not given in full), the Potency entry is “inactive”. `O=C(N/N=C1/C[C@@H](O)[C@@H](O)[C@@H]2[C@H]3C(=O)N(c4ccc(F)cc4F)C(=O)[C@@H]3CC[C@@H]12)OCc1ccccc1`: the activity change, positive = activation was -45.4% [at 11.4 µM]. In the case of `COC(=O)[C@@H]1CC[C@H](C)[C@@H](c2ccc(C)cc2)N1C(=O)c1ccc(/C=N\O[C@@H](C)CN2CCCCc3nc(C)c(C)cc32)cc1`, the activity change, positive = activation is -36.1% [at 11.4 µM]. On to `COC(=O)c1ccc(CN2[C@@H]3C[C@@H](O)CC[C@@H]3C[C@H]2C(=O)OC)cc1`, for which the Potency result was “inactive”.

With `CO[C@@H]1COC(=O)[C@@H](CCSC)NC(=O)C/C=C\[C@@H](C)COC(=O)CCC[C@H]1C`, the activity change, positive = activation is -30.5% [at 11.4 µM].

Consider `CO[C@@H]1COC(=O)C/C=C\[C@@H](C)COC(=O)[C@H](COCc2ccccc2)NC(=O)C/C=C\[C@H]1C`, for which the activity change, positive = activation was -56.3% [at 11.4 µM].
